In PubChem BioAssay (Tox21):
More than one record can exist for a structure, and the calls need not agree. Active and inactive are the calls of the source. Where a call stands in place of a potency, no number is given. Unless noted, calls come from the whole dose curve; as a rule, active = well fitted curve in the direction sought with a large enough effect in the repeat runs; inconclusive = weak or mixed curves; inactive = no such curve, though single readings can be large; an effect the other way counts as inactive or inconclusive.

Legend:
[1] = qHTS assay to identify small molecule antagonists of the thyroid receptor (TR) signaling pathway - cell viability counter screen (AID 743064); note: nearly all actives have a fitted effect of over 50% in size; note: potency is the fitted concentration of half-maximal effect
Method in brief: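 GH3.TRE-Luc rat pituitary cells carrying a TRE-luciferase reporter were treated with compound plus 1 nM T3 (final) for 23.5 h at 37 °C. Viability was then read in the same wells by CellTiter-Fluor fluorescence after a further 30 min.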

[2] = system: thyroid hormone receptor (rat, GH3 cells); assay: qHTS assay to identify small molecule agonists of the thyroid receptor (TR) signaling pathway (AID 743066; calls by dose curve)
[3] = target: Estrogen receptor (Homo sapiens) (UniProt P03372); assay: qHTS assay to identify small molecule antagonists of the estrogen receptor alpha (ER-alpha) signaling pathway (AID 743069; active = well fitted curve in the direction sought with a large enough effect in the signal ratio in the repeat runs, not every such curve was filed as active; inconclusive = weak or mixed curves, or effect the other way; inactive = no such curve, though single readings can be large or run the other way; the % refers to the signal ratio)
Method in brief: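 HEK293 ER-alpha-UAS-bla GripTite cells, held overnight in 2% charcoal-stripped FBS, 5,000 cells/well, preincubated 4 h, then compound plus 17beta-estradiol for 18 h at 37C. Beta-lactamase read by LiveBLAzer B/G FRET substrate, 2 h at room temperature.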

[4] = qHTS assay to identify small molecule antagonists of the estrogen receptor alpha (ER-alpha) signaling pathway - cell viability counter screen (AID 743074; calls by dose curve;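 note: HEK293 cells carrying ER-alpha-UAS-bla reporter stimulated with 17beta-estradiol; nearly all actives have a fitted effect of over 45% in size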; note: potency is the fitted concentration of half-maximal effect)
[5] = target: Estrogen receptor (Homo sapiens) (UniProt P03372); assay: qHTS assay to identify small molecule agonists of the estrogen receptor alpha (ER-alpha) signaling pathway (AID 743075; calls by dose curve; note: potency is the fitted concentration of half-maximal effect)
[6] = target: Estrogen receptor (Homo sapiens) (UniProt P03372); assay: qHTS assay to identify small molecule agonists of the estrogen receptor alpha (ER-alpha) signaling pathway using the BG1 cell line (AID 743079); note: nearly all actives have a fitted effect of over 20% in size; note: potency is the fitted concentration of half-maximal effect
[7] = qHTS assay to identify small molecule antagonists of the estrogen receptor alpha (ER-alpha) signaling pathway using the BG1 cell line (AID 743080; calls by dose curve;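 note: BG1 cells stimulated with 17beta-estradiol alongside compound; series mostly up to about 70 µM; nearly all actives have a fitted effect of over 25% in size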)
Method in brief: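 Seeding, 24 h rest, compound transfer from DMSO, 17beta-estradiol addition, 21.5 h incubation, CellTiter-Fluor (30 min, 37 C), then ONE-Glo (30 min, room temperature): this sequence was run on BG1-Luc-4E2 reporter cells.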

[8] = qHTS assay to identify small molecule antagonists of the estrogen receptor alpha (ER-alpha) signaling pathway using the BG1 cell line - cell viability counter screen (AID 743081);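 note: compound given together with 17beta-estradiol as the ER stimulus; nearly all actives have a fitted effect of over 45% in size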; note: potency is the fitted concentration of half-maximal effect
[9] = target: Aromatase (Homo sapiens) (UniProt P11511); assay: qHTS assay to identify aromatase inhibitors (AID 743083); note: nearly all actives have a fitted effect of over 55% in size; note: potency is the fitted concentration of half-maximal effect
[10] = qHTS assay to identify aromatase inhibitors - cell viability counter screen (AID 743084);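 note: cells stimulated with testosterone during compound exposure; nearly all actives have a fitted effect of over 55% in size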; note: potency is the fitted concentration of half-maximal effect
[11] = target: Aryl hydrocarbon receptor (Homo sapiens) (UniProt P35869); assay: qHTS assay to identify small molecule that activate the aryl hydrocarbon receptor (AhR) signaling pathway (AID 743085); note: nearly all actives have a fitted effect of over 15% in size; note: potency is the fitted concentration of half-maximal effect;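 for activation: HG2L7.5c1 human HepG2 liver cells with stably integrated DRE-driven firefly reporter; series mostly up to about 70 µM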
Method in brief: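 HepG2 cells (HG2L7.5c1) stably carrying a firefly luciferase reporter driven by 20 dioxin responsive elements were exposed to compound for 24 h at 37C after a 5 h settling period; luminescence rise (ONE-Glo) indicated activation.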

[12] = qHTS assay to identify small molecule that activate the aryl hydrocarbon receptor (AhR) signaling pathway - cell viability counter screen (AID 743086);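 note: HepG2 liver cells carrying the AhR DRE luciferase reporter; series mostly up to about 70 µM; nearly all actives have a fitted effect of over 45% in size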
Method in brief: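 HepG2-AhR-luc (HG2L7.5c1) cells, 4000/well, treated 24 h at 37 C with compound; viability measured as CellTiter-Fluor fluorescence after 30 min in the same wells as the luciferase read.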

[13] = target: Peroxisome proliferator-activated receptor gamma (Homo sapiens) (UniProt P37231); assay: qHTS assay to identify small molecule agonists of the peroxisome proliferator-activated receptor gamma (PPARg) signaling pathway (AID 743094; active = well fitted activation curve with a large enough effect in the signal ratio in the repeat runs, not every such curve was filed as active; inconclusive = weak or mixed curves, or effect the other way; inactive = no such curve, though single readings can be large or run the other way; the % refers to the signal ratio)
Method in brief: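 Stably transfected HEK293H cells (GeneBLAzer PPARg UAS-bla) were incubated with test substances for 17 h at 37C after a 5 h pre-incubation; beta-lactamase activity was then detected by FRET substrate fluorescence.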

[14] = qHTS assay to identify small molecule antagonists of the thyroid receptor (TR) signaling pathway (AID 743065); note: nearly all actives have a fitted effect of over 55% in size; note: potency is the fitted concentration of half-maximal effect
Method in brief: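 GH3.TRE-Luc rat pituitary cells (two TREs driving luciferase) were dosed with compound, then stimulated with 1 nM T3 (final) for 23.5 h at 37 C. ONE-Glo luminescence was the read-out, with CellTiter-Fluor fluorescence as the cytotoxicity counter-screen.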

[15] = target: Peroxisome proliferator-activated receptor gamma (Homo sapiens) (UniProt P37231); assay: qHTS assay to identify small molecule antagonists of the peroxisome proliferator-activated receptor gamma (PPARg) signaling pathway (AID 743191; calls by dose curve; note: series mostly up to about 63 µM; nearly all actives have a fitted effect of over 30% in size)
Method in brief: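 GeneBLAzer PPARg UAS-bla HEK293H cells, 5 h post-plating, exposed to compounds 17 h at 37C. LiveBLAzer B/G FRET substrate added for 1 h at room temperature; beta-lactamase reporter read by fluorescence intensity.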

[16] = qHTS assay to identify small molecule antagonists of the peroxisome proliferator-activated receptor gamma (PPARg) signaling pathway - cell viability counter screen (AID 743194); note: nearly all actives have a fitted effect of over 55% in size
Method in brief: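 Cytotoxicity counter screen in PPARg-bla HEK293H cells, same wells as reporter assay. Compounds plus 50 nM rosiglitazone (final) for 17 h at 37 C, then viability read by CellTiter-Glo luminescence.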

[17] = qHTS assay for small molecule agonists of the antioxidant response element (ARE) signaling pathway (AID 743202; active = well fitted activation curve with a large enough effect in the signal ratio in the repeat runs, not every such curve was filed as active; inconclusive = weak or mixed curves, or effect the other way; inactive = no such curve, though single readings can be large or run the other way; the % refers to the signal ratio)
Method in brief: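 ARE-bla HepG2 cells (beta-lactamase reporter under the antioxidant response element), plated 5 hours, then exposed to compounds 16 hours at 37 C. LiveBLAzer B/G FRET substrate added for 2 hours at room temperature; fluorescence intensity read.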

[18] = qHTS assay for small molecule agonists of the antioxidant response element (ARE) signaling pathway - cell viability counter screen (AID 743203; calls by dose curve; note: nearly all actives have a fitted effect of over 55% in size; note: potency is the fitted concentration of half-maximal effect)
Method in brief: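 Cells (ARE-bla HepG2, 2,000/well) receive DMSO-dissolved compounds after a 5 hrs rest. Plates incubate 16 hrs at 37C/5% CO2. CellTiter-Glo luminescence is then recorded after 30 min at room temperature.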

[19] = qHTS assay to identify small molecule agonists of the peroxisome proliferator-activated receptor delta (PPARd) signaling pathway - cell viability counter screen (AID 743211); note: nearly all actives have a fitted effect of over 55% in size; note: potency is the fitted concentration of half-maximal effect
Method in brief: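 PPARd-bla HEK293H cells (UAS-beta-lactamase reporter) were treated with compounds for 17 h at 37 C. Viability was then read in the same wells by CellTiter-Glo luminescence after 30 min at room temperature.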

[20] = target: Peroxisome proliferator-activated receptor delta (Homo sapiens) (UniProt Q03181); assay: qHTS assay to identify small molecule agonists of the peroxisome proliferator-activated receptor delta (PPARd) signaling pathway (AID 743212; calls by dose curve)
Method in brief: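 GeneBLAzer UAS-bla HEK293H cells carrying a PPARδ construct were exposed to compounds at 37 °C. Beta-lactamase activity was read by FRET fluorescence after 2 h at room temperature with LiveBLAzer B/G substrate.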

Sequence of Peroxisome proliferator-activated receptor gamma (Homo sapiens) (P37231 whole entry, looked up): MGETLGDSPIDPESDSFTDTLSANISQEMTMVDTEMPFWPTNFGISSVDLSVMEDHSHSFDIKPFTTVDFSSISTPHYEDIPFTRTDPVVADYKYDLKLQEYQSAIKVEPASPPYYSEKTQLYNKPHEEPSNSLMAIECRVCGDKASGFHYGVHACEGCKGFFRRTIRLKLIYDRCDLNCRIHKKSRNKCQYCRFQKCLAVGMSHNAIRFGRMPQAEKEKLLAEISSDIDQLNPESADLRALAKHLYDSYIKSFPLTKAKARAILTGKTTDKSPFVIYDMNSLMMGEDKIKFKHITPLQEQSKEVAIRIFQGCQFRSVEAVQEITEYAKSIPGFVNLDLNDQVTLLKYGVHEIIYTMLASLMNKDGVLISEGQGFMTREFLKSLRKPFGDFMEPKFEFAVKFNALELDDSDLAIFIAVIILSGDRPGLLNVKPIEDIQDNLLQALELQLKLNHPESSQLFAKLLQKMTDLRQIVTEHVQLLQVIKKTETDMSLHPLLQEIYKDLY
Sequence of Aryl hydrocarbon receptor (Homo sapiens) (P35869 whole entry, looked up): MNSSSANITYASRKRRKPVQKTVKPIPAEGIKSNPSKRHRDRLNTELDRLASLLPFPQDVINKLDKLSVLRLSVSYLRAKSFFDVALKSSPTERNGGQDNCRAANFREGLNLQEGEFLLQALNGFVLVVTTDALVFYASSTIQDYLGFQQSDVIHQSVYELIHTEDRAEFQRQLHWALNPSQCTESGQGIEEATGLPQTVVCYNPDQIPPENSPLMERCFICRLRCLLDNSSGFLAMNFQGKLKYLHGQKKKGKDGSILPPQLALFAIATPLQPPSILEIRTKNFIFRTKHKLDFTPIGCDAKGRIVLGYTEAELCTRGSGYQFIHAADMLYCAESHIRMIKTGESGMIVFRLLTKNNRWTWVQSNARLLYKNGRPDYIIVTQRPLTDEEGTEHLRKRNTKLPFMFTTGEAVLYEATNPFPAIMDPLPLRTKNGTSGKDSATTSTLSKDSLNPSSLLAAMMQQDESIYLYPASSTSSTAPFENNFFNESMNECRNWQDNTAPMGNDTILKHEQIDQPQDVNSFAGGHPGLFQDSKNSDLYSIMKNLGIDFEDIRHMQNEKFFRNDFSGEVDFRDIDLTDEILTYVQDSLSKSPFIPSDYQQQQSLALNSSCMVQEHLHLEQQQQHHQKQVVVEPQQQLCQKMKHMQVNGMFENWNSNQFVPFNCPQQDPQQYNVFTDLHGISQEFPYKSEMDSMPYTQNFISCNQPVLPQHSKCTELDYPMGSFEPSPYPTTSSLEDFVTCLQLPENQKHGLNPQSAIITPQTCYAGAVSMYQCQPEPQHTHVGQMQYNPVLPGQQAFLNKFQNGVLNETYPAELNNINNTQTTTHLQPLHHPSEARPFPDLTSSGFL
Sequence of Estrogen receptor (Homo sapiens) (P03372 whole entry, looked up): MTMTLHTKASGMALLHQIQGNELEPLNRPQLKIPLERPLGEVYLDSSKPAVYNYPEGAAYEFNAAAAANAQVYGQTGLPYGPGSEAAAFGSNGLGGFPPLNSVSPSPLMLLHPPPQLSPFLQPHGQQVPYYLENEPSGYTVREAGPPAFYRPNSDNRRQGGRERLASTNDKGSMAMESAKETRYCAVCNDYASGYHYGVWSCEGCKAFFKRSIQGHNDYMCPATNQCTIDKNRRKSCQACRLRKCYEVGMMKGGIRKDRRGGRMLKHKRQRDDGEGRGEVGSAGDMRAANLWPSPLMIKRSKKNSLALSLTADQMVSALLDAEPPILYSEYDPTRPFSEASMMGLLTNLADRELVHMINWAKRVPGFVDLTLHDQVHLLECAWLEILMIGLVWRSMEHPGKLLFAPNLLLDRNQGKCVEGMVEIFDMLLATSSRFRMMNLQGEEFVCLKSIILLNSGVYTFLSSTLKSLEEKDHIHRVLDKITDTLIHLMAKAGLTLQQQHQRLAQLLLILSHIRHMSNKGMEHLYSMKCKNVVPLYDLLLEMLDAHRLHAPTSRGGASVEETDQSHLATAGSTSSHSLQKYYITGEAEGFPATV
Sequence of Aromatase (Homo sapiens) (P11511 whole entry, looked up): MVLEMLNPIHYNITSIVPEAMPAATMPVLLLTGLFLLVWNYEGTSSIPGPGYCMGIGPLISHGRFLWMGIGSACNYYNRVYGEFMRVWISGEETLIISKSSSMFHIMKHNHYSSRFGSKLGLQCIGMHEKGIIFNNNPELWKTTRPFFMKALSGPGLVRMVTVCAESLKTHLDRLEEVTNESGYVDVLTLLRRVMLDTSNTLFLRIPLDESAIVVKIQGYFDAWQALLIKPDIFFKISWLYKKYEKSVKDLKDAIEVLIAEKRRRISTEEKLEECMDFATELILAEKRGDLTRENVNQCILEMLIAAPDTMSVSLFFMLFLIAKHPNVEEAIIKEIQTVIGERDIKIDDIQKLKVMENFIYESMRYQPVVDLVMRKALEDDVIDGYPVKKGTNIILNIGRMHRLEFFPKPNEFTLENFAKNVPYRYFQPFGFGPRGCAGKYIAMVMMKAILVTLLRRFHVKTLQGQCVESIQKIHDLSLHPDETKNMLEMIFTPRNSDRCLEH
Sequence of Peroxisome proliferator-activated receptor delta (Homo sapiens) (Q03181 whole entry, looked up): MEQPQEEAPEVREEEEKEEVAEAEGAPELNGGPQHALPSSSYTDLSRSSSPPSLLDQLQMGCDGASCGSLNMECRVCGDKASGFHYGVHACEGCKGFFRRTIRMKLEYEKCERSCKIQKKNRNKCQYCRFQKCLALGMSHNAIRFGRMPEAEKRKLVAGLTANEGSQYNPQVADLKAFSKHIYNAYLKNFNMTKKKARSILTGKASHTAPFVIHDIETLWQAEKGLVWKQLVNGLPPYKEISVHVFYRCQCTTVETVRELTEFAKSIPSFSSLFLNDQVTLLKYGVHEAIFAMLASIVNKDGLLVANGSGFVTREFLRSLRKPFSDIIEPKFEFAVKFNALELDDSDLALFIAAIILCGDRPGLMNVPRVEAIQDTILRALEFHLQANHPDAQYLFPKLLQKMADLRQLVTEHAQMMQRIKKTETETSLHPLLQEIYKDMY

O=C(O)c1ccc(NC2OC[C@@H](O)[C@H](O)[C@H]2O)cc1 (some centres undefined)
Potency [1]: inactive | Potency [2]: inactive | Potency [3]: inactive | Potency [4]: inactive | Potency [5]: inactive | Potency [6]: inactive | Potency [7]: inactive | Potency [8]: inactive | Potency [9]: inactive | Potency [10]: inactive | Potency [11]: inactive | Potency [12]: inactive | Potency [13]: inactive

CC(=O)O[C@H]1C[C@@H]2CC[C@@H]3[C@H](CC[C@@]4(C)[C@H]3C[C@H]([N+]3(C)CCCCC3)[C@@H]4OC(C)=O)[C@@]2(C)C[C@@H]1[N+]1(C)CCCCC1
Potency [1]: inactive | Potency [2]: inactive | Potency [3]: inactive | Potency [5]: inactive | Potency [6]: inactive | Potency [7]: inactive | Potency [8]: inactive | Potency [9]: inactive | Potency [10]: inactive | Potency [11]: inactive | Potency [12]: inactive | Potency [13]: inactive

CCC(NC(C)C)C(O)c1ccc(O)c(O)c1 (centres undefined)
Potency [1]: inactive | Potency [2]: inactive | Potency [4]: inactive | Potency [8]: inactive | Potency [9]: inactive | Potency [10]: inactive | Potency [11]: inactive

O=[N+]([O-])c1ccc(O)c2ncccc12
Potency [1]: 5.31 µM (active) | Potency [14]: 4.73 µM (active) | Potency [9]: 7.5 µM (active) | Potency [10]: 10.6 µM (active) | Potency [11]: 3.35 µM (active) | Potency [15]: inactive | Potency [16]: inactive

O=C1c2ccccc2CN2C(=O)c3ccccc3CN12
Potency [1]: inactive | Potency [2]: inactive | Potency [3]: inactive | Potency [4]: inactive | Potency [5]: inactive | Potency [6]: inactive | Potency [7]: inactive | Potency [8]: inactive | Potency [9]: inactive | Potency [10]: inactive | Potency [11]: inactive | Potency [12]: inactive | Potency [13]: inactive

Cc1c(O)c(=O)ccn1C
Potency [1]: inactive | Potency [2]: inactive | Potency [4]: inactive | Potency [5]: inactive | Potency [6]: inactive | Potency [7]: inactive | Potency [8]: inactive | Potency [9]: inactive | Potency [10]: inactive | Potency [11]: inactive | Potency [12]: inactive | Potency [13]: inactive

CC(C)[N+]1(C)[C@@H]2CC[C@H]1CC(OC(=O)C(CO)c1ccccc1)C2 (some centres undefined)
Potency [1]: inactive | Potency [2]: inactive | Potency [3]: inactive | Potency [4]: inactive | Potency [5]: inactive | Potency [6]: 26.6 µM (active) and inactive | Potency [7]: inactive | Potency [8]: inactive | Potency [10]: inactive | Potency [12]: inactive | Potency [13]: inactive

O=P(O)(O)OP(=O)(O)OP(=O)(O)O
Potency [1]: inactive | Potency [2]: inactive | Potency [4]: inactive | Potency [5]: inactive | Potency [6]: inactive | Potency [7]: inactive | Potency [8]: inactive | Potency [9]: inactive | Potency [10]: inactive | Potency [11]: inactive | Potency [12]: inactive | Potency [13]: inactive

O=S(=O)(O)CC(S)CS (centres undefined)
Potency [1]: inactive | Potency [2]: inactive | Potency [4]: inactive | Potency [8]: inactive | Potency [9]: inactive | Potency [10]: inactive | Potency [11]: inactive | Potency [12]: inactive | Potency [13]: inactive

O=C1c2ccccc2C(=O)C1c1ccc(F)cc1
Potency [1]: inactive | Potency [2]: inactive | Potency [3]: inactive | Potency [5]: inactive | Potency [6]: inactive | Potency [7]: inactive | Potency [8]: inactive | Potency [9]: inactive | Potency [10]: inactive | Potency [12]: inactive | Potency [13]: inactive

CC(C)(COP(=O)(O)OP(=O)(O)OC[C@H]1O[C@@H](n2cnc3c(N)ncnc32)[C@H](O)[C@@H]1OP(=O)(O)O)C(O)C(=O)NCCC(=O)NCCS (some centres undefined)
Potency [1]: inactive | Potency [2]: inactive | Potency [3]: inactive | Potency [4]: inactive | Potency [5]: inactive | Potency [6]: 26.6 µM (active) | Potency [7]: inactive | Potency [8]: inactive | Potency [9]: inactive | Potency [10]: inactive | Potency [12]: inactive | Potency [13]: inactive

CCCCCCCCCCCCCCCC(=O)OC[C@H](COP(=O)([O-])OCC[N+](C)(C)C)OC(=O)CCCCCCCCCCCCCCC
Potency [14]: inactive | Potency [2]: inactive | Potency [3]: inactive | Potency [4]: inactive | Potency [5]: inactive | Potency [6]: inactive | Potency [7]: inactive | Potency [8]: inactive | Potency [9]: inactive | Potency [10]: inactive | Potency [11]: inactive | Potency [12]: inactive | Potency [13]: inactive

O=C(CCCN1CCN2CCCC2C1)c1ccc(F)cc1 (centres undefined)
Potency [14]: inactive | Potency [2]: inactive | Potency [3]: inactive | Potency [4]: inactive | Potency [5]: inactive | Potency [6]: inactive | Potency [7]: inactive | Potency [8]: inactive | Potency [9]: inactive | Potency [10]: inactive | Potency [11]: inactive | Potency [12]: inactive | Potency [13]: inactive

COc1c(Br)cc(Br)c(C)c1Br
Potency [1]: inactive | Potency [2]: inactive | Potency [4]: inactive | Potency [8]: inactive | Potency [12]: inactive | Potency [16]: inactive | Potency [17]: inactive | Potency [18]: inactive | Potency [19]: inactive

CCOc1ccc(S(=O)(=O)O)c2cccnc12
Potency [14]: inactive | Potency [2]: inactive | Potency [3]: inactive | Potency [4]: inactive | Potency [5]: 23.9 µM [inconclusive] (active) | Potency [6]: 6.68 µM (active) | Potency [7]: inactive | Potency [8]: inactive | Potency [9]: inactive | Potency [10]: inactive | Potency [11]: inactive | Potency [12]: inactive

CCCC(=O)c1cc(O)c(O)cc1O
Potency [14]: 61.1 µM (active) | Potency [2]: inactive | Potency [3]: inactive | Potency [5]: inactive | Potency [6]: inactive | Potency [7]: inactive | Potency [8]: 61.1 µM (active)

NC(=O)c1cc[n+](CC2=C(C(=O)O)N3C(=O)[C@@H](NC(=O)C(c4ccccc4)S(=O)(=O)[O-])[C@H]3SC2)cc1 (some centres undefined)
Potency [1]: inactive | Potency [2]: inactive | Potency [4]: inactive | Potency [8]: inactive | Potency [9]: inactive | Potency [10]: inactive | Potency [11]: inactive | Potency [12]: inactive | Potency [13]: inactive

CCCCCCCCCCCCCCCCC(C(=O)O)C(O)(CC(=O)O)C(=O)O (centres undefined)
Potency [1]: 26.6 µM (active) | Potency [4]: 26.8 µM (active) | Potency [6]: inactive | Potency [7]: inactive | Potency [8]: inactive | Potency [9]: inactive | Potency [10]: inactive | Potency [11]: inactive | Potency [13]: inactive | Potency [18]: 21.1 µM (active) | Potency [19]: 13.3 µM (active) | outcome [20]: inactive
